Source: PubChem BioAssay (National Center for Advancing Translational Sciences (NCATS))
A selection: hits, their analogues and other compounds. The true share with any hit is near 14%.
Pf growth 96h: Primary qHTS for delayed death inhibitors of the malarial parasite plastid, 96 hour incubation; AID 504834, 2011; Potency, µM (titrated, usually from 28.7 µM), for the others: at the top dose activity change, negative = inhibition, actives largely listed as inhibitors; P. falciparum luciferase reporter growth, 96 h; 6.9% of 320,000 active; note: potency is the fitted concentration of half-maximal effect
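Plates of compound plus infected erythrocytes (2% hematocrit, 0.05% parasitemia final) incubate 96 hours, 37 C, 5% CO2. Detection reagent added; reduced luminescence from the parasites' luciferase reporter flags inhibition.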
Sm TGR inh: qHTS Assay for the Inhibitors of Schistosoma Mansoni Peroxiredoxins; 3% of 360,000 active; Potency, µM (doses to about 114 µM), inactives show at the highest dose activity change, negative = inhibition, usual class: inhibitors; AID 485364, 2010; purified TGR, DTNB reduction, TNB absorbance 405 nm; note: potency is the fitted concentration of half-maximal effect; nearly all actives have a fitted effect of over 60% in size
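First, TGR (20 nM dispensed) and NADPH were mixed with compound. Second, a 15 min room-temperature incubation followed. Third, further NADPH and then DTNB were added to start the reaction. Finally, TNB absorbance was monitored kinetically.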
HCMV inh: qHTS Assay for inhibitors of the human cytomegalovirus (HCMV). HFF cells, HCMV-luciferase reporter, 72 h; hits give low values. AID 1259415, 2018. 4.5% of 410,000 active. activity change, negative = inhibition, % at 57.5 µM; in the data active = activity change below about -60%; inconclusive = no clear call, values can overlap the other calls; inactive = above about -39%
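Steps: HFFs plated, 16 h 37C; compounds added; HCMV-luciferase added to MOI 1 PFU/cell; 72 h 37C; OneGlo reagent, 5 min room temperature; luminescence read, normalized to controls.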
Pf growth 48h: Primary qHTS for delayed death inhibitors of the malarial parasite plastid, 48 hour incubation. 5.9% of 310,000 active. Potency, µM (highest dose often 28.7 µM), inactives show top-dose activity change, negative = inhibition, hits mostly inhibitors. P. falciparum luciferase growth in erythrocytes, 48 h; note: potency is the fitted concentration of half-maximal effect
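Erythrocytes infected with P. falciparum carrying an integrated firefly luciferase reporter (2% hematocrit, 0.1% parasitemia final) were exposed to compounds in RPMI 1640 with 0.5% Albumax at 37 C, 5% CO2. Growth inhibition was scored as reduced luminescence.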
FBPA Giardia inh: qHTS Assay for Inhibitors of Fructose-1,6-bisphosphate Aldolase from Giardia Lamblia | purified Giardia FBPA | Potency, µM (top dose mostly 59.6 µM), without a hit: at the top dose activity, negative = inhibition, usual class: inhibitors | 0.71% of 290,000 active | A8B2U2; note: potency is the fitted concentration of half-maximal effect; nearly all actives have a fitted effect of over 55% in size
Target sequence (A8B2U2 whole entry, looked up): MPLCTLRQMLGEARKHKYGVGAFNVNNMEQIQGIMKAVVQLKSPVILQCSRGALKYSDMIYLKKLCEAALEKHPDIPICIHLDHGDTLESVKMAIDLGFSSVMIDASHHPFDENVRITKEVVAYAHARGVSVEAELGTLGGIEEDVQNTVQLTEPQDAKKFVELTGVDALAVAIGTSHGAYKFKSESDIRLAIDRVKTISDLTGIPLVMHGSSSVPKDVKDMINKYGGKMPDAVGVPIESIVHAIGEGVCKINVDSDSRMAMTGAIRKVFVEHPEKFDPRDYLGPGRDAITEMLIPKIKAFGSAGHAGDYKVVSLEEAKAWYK
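Giardia FBPA (40 nM reagent) was preincubated 10 min at RT with compound (up to 57.5 uM final), then substrate plus GAPDH/TPI/NAD/arsenate coupling system with diaphorase/resazurin was added; resorufin fluorescence (525/598 nm) was read after 20 min.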
* marks the source's active call; other numbers are inactive results; i = inactive; ? = inconclusive; . = no result given; [ ] = another dose, or the depositor's remark. Unless noted, calls come from the whole dose curve; as a rule, active = well fitted curve in the direction sought with a large enough effect; inconclusive = small, poorly fitted or top-dose-only effect, or another doubt; inactive = no such curve, though single readings can be large; an effect the other way counts as inactive or inconclusive. % is set by controls: 0 for no effect and ±100 for the full control effect.

SMILES | Pf growth 96h | Sm TGR inh | HCMV inh | Pf growth 48h | FBPA Giardia inh
O=C(NNC1=Nc2ccccc2SC1)c1ccc(F)cc1 | ? | 7.4% | ? | 10.4µM* | 11.7%
CCOC(=O)c1[nH]c(C)c(C(=O)NCCc2ccc(OC)cc2)c1C | 4.65µM* | -18.5% | 0.7 | ? | 8.3%
Cc1ccc(-c2csc(N(CCO)CCCn3c(C(F)(F)F)nc4ccccc43)n2)cc1 | 6.57µM* | -3.9% | -64.4* | ? | -23.0%
COCCCNC(=O)CS(=O)Cc1nc(-c2cccc(OC)c2)oc1C (centres undefined) | i | 39.8µM* | 18.3 | ? | 0.0%
COc1ccccc1CNC(=O)c1ccc(CSc2nc3ccncc3n2Cc2cccc(F)c2)cc1 | . | -2.9% | -29.6 | . | .
Oc1ccc(Cl)cc1-c1cc(-c2ccco2)[nH]n1 | ? | 44.7µM* | -5.8 | ? | -18.9%
COc1cccc(/C=N/NC(=O)c2cc3cc([N+](=O)[O-])ccc3s2)c1O | ? | -11.0% | -104.0* | 4.15µM* | -24.1%
CCN(Cc1ccc(O)cc1)CC1CCCN(CCc2cccc(F)c2)C1 (centres undefined) | 11.7µM* | ? | 3.7 | 2.33µM* | -0.1%
Cc1cc(OCC(=O)N[C@@H](CSCc2ccccc2)C(=O)O)c2c(C)c(C)c(=O)oc2c1 | 10.4µM* | -11.8% | -0.1 | ? | 5.1%
Cc1ccc(S(=O)(=O)CCC(=O)Nc2ccccc2N2CCCC2)cc1 | -2.0% | -24.2% | -19.4 | -27.1% | .
CCCn1c(NCCO)nc2ccccc21 | ? | 0.7% | -9.3 | . | 4.2%
CCOC(=O)C1CCCN(C(=O)c2cc(F)cc(F)c2)CC1 (centres undefined) | . | . | -6.8 | . | .
COc1ccc([C@H]2CC(=O)C=C(c3ccc(O)cc3)C2)cc1OC | ? | -9.0% | 7.2 | ? | .
COc1cc(NC(=O)CCNS(=O)(=O)c2ccc3c(c2)CCN3C(=O)C2CC2)cc(OC)c1 | . | 5.8% | 1.0 | . | .
O=C(COc1ccccc1C(=O)Nc1ccccc1)c1ccc(Br)cc1 | 0.0% | 1.2% | -37.8 | ? | 0.0%
COc1cccc(NC(=O)Cn2c3ccc(F)cc3c3nc4n(c(=O)c32)CCCS4)c1 | ? | -23.7% | -61.3* | ? | .
COc1ccc(-c2nnc(SCC(=O)N(C)C3CCS(=O)(=O)C3)n2CC(C)C)cc1 (centres undefined) | . | . | 7.1 | . | .
CSc1nc(NCc2ccco2)c2c3c(sc2n1)CN(C)CC3 | -2.7%[5.75 µM] | 0.0% | . | 2.94µM* | -4.4%
O=C1/C(=N\S(=O)(=O)c2cccs2)C([n+]2ccc(CCCc3ccccc3)cc2)=C([O-])c2ccccc21 | 1.04µM* | -21.8% | -7.4 | 0.37µM* | ?
CCOC(=O)C1=C(c2ccccc2)N=c2s/c(=C\c3ccco3)c(=O)n2C1c1cccs1 (centres undefined) | -13.0% | ? | -1.4 | 15.8% | ?
COc1cccc(CNc2nc3cc(-c4ccccc4)sc3c(=O)n2C)c1 | . | . | -65.0* | . | .
O=C(Nc1nnc(SCc2ccccn2)s1)C1CC(=O)N(c2ccc(F)cc2)C1 (centres undefined) | ? | 0.0% | 19.0 | -5.2% | .
O=C(C1CCCCC1)N(Cc1cccnc1)c1nc2c(F)cccc2s1 | . | -0.5% | 0.0 | . | .
O=C(Nc1cccc(F)c1)N(Cc1ccc(Cl)cc1)CC(O)C(F)(F)F (centres undefined) | 2.62µM* | 2.6% | ? | 8.28µM* | -3.3%
NC1=NC[C@H](Cc2ccc(O)cc2)N1CCCCC1CCCCC1 | 2.08µM* | -3.3% | -90.5* | 2.08µM* | 0.2%
SMILES | Pf growth 96h | Sm TGR inh | HCMV inh | Pf growth 48h | FBPA Giardia inh
O=C(/C=C/c1ccco1)Nc1ccc(Oc2ccc(Cl)cc2)cc1 | 3.2% | -35.5% | -68.0* | 8.28µM* | -7.6%
O=C1C=C(NCc2ccccc2)c2ccccc2C1=O | -4.6% | 28.2µM* | -83.9* | ? | 1.26µM*
CC(Cl)C(=O)c1c[nH]c2ccccc12 (centres undefined) | -6.5% | -10.2% | -66.7* | ? | 0.2%
CC(=O)c1cccc(NC(=S)NC(=O)CC(C)(C)C)c1 | -15.2% | -6.2% | 30.2 | -11.2% | 0.6%
COc1ccc2c(c1)C1(Nc3ccccc3-c3nc4ccccc4n31)C(=O)N2 (centres undefined) | . | -4.7% | 15.1 | 0.415µM* | 2.1%
COC(=O)c1ccc(NC(=O)N2CCN(Cc3cc(=O)n4nc(-c5ccc(C)cc5)sc4n3)CC2)cc1 | . | 5.3% | 3.7 | . | .
COc1ccc(C2=NOC(C(=O)NCCN3CCOCC3)C2)cc1 (centres undefined) | 27.3% | 2.0% | 34.3 | ? | 3.4%
COc1ccc(NC(=O)NC23CC4(C)CC(C)(CC(C)(C4)C2)C3)cc1OC | ? | 6.2% | ? | 2.62µM* | 0.7%
C[C@H](NC(=O)N1CCn2c1nc1ccccc12)C(=O)NC1CC1 | -22.7% | -11.4% | 0.0 | -10.9% | .
COc1cccc(C(C)=C2SC(=S)NC2=O)c1 | . | . | 34.5 | . | .
Cc1cccc(-c2nc(CS(=O)CC(=O)NC3CCCC3)c(C)o2)c1 (centres undefined) | ? | 12.6µM* | 14.6 | . | 5.5%
CC(Cc1ccc(Cl)cc1)N1CCC(n2nccc2NC(=O)C2CCCC2)CC1 (centres undefined) | ? | 8.5% | -33.7 | 10.4µM* | .
Cc1ccc(S(=O)(=O)CCC(=O)Nc2sccc2C#N)cc1 | ? | 44.7µM* | -36.3 | -0.3% | .
CCN(CC)CCCN(C(=O)c1cccs1)c1nc(-c2ccc(OC)cc2)cs1 | -28.3% | ? | . | 13.1µM* | -4.1%
Cc1ccc(Cn2ncc3c(N4CCOCC4)ncnc32)cc1 | 51.0% | 6.2% | -8.8 | 0.1% | -1.0%
Fc1ccccc1CN1CCCCCCC1 | 8.1% | -1.1% | 13.7 | . | -26.4%
CCOC(=O)C1=CN(C(=O)OC(C)(C)C)C(CN2C(=O)COCC2=O)C1 (centres undefined) | . | . | . | . | 7.0%
O=C(O)C1C2C=CC(C2)C1C(=O)N1CCOCC1 (centres undefined) | ? | -27.8% | ? | 11.5% | 3.7%
COCCOC(=O)/C(=C\c1cc(C(C)(C)C)c(O)c(C(C)(C)C)c1)C(C)=O | ? | 39.8µM* | 0.0 | -2.5% | -4.5%
CCc1ccc(NC(=O)C2CCCN(c3nn4cc(-c5ccc(OC)cc5)nc4s3)C2)cc1 (centres undefined) | . | 2.7% | ? | . | .
CCc1nc2ccc(C(=O)NCCCn3ccnc3)cn2c1N(C)C(=O)COc1ccccc1 | . | . | -2.0 | . | .
COc1ccc(O[C@H]2C=C[C@@H](c3ccccc3)O[C@H]2COC(=O)CC/C(C)=N\O[C@@H](C)c2cn([C@H](CO)Cc3ccccc3)nn2)cc1 | . | . | . | . | -0.2%[12.9 µM]
